Our source for the displacement values is PubChem BioAssay AID1240 (Sanford-Burnham Center for Chemical Genomics, 2008).

SMILES strings stand for the structures. Out of some 50,000 compounds screened, about 800 (1.6%) showed an effect of 50% or more. What follows is part of a selection rich in strong results, with near analogues and random picks from the rest.

This assay deals with Bcl-2-like protein 10 (Homo sapiens) (UniProt Q9HD36). As to the kind of experiment: TR3 peptide-Bcl-B binding displacers, biochemical primary FP assay, phenotype converters (AID 1240).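 Note: 0% = Bcl-B with tracer peptide and DMSO and 100% = tracer peptide lacking Bcl-B.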 The note with it: GST-Bcl-B / FITC-TR3 peptide fluorescence polarization; stronger effect = higher value; compound at 3.75 mg/L.
Sequence of Bcl-2-like protein 10 (Homo sapiens) (Q9HD36 whole entry, looked up): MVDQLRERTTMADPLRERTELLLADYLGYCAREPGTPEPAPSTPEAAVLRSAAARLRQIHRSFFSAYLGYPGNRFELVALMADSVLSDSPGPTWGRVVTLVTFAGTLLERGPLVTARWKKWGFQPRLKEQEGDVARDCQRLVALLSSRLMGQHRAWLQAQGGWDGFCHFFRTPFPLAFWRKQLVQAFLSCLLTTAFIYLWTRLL
Regarding `CC(NC(=O)c1ccccc1)C12CC3CC(CC(C3)C1)C2` (centres undefined), the displacement was 39.3%.
The value for `CCOC(=O)c1cc2n(c1N(C(C)=O)C(C)=O)-c1ccccc1C2=O` was -4.9%.
Regarding `N#Cc1c(NC(=O)c2ccc(C(=O)O)cc2C(=O)O)sc2c1CCCC2`, the displacement is 11%.
Regarding `CCOC(=O)c1nc2ccccc2[nH]c1=O`, the displacement was 14.3%.
Regarding `Cc1cccc(NC(=O)/C(C#N)=C/c2cn(CC(=O)Nc3ccccc3)c3ccccc23)c1C`, the displacement is -60.5%.
For the compound `CCOC(=O)C1=C(O)/C(=C/c2cccnc2)SC1=Nc1ccc([N+](=O)[O-])cc1`, the displacement turned out to be 55.2%.
Take `N#C/C(=C/c1cccc(Cl)c1)c1nc(-c2ccc(Cl)cc2)cs1`: the displacement was found to be -4.7%.
On to `CSc1ccc(/C=N\NC(=O)COc2ccc(C)cc2)cc1`, for which the displacement came to 11.8%.
For the compound `CCOc1cccc(-c2cc(C(=O)Nc3nnc(C)s3)c3ccccc3n2)c1`, the displacement amounted to 135%.
Regarding `CC(C)c1ccc(N2C(=O)NC(=O)/C(=C/c3ccc(O)c(O)c3)C2=O)cc1`, the displacement came out at -20.3%.
The value for `COc1ccc(/C=C2\C(=O)NC(=O)N(c3ccc(F)cc3)C2=O)cc1OC` was -27.7%; that for `O=c1c2ccccc2nc(/C=C/c2cccc([N+](=O)[O-])c2)n1Cc1ccccc1` was 12.9%.
The value for `COc1cc(OC)c(NC(=O)c2ccccc2C)cc1Cl` was -12%; that for `Cc1oc2c(CN(CC(C)C)CC(C)C)c(O)ccc2c(=O)c1-c1nc2ccccc2s1` was 12.7%; that for `Cc1ccccc1OCCOc1ccc(/C=C2/SC(=S)N(C)C2=O)cc1` was 0.3%.
On to `CCOc1cc(C=C2C(=O)NC(=O)NC2=O)ccc1OCc1cccc2ccccc12`, for which the displacement was 58.6%.
The same measure for `CCc1cccc(C)c1NC1C=CS(=O)(=O)C1` (centres undefined): 52.3%; for `Cc1ccc(C(=O)Nc2ccc(S(=O)(=O)N3CCc4ccccc43)cc2)cc1`: 1.6%.
The same measure for `COCCc1nnc(NC(=O)Cc2ccccc2)s1`: 1.2%.
The same measure for `CN1CCO/C1=C(C#N)\C=C1\Nc2ccccc2C1=O`: -77.4%; for `CC(=O)Nc1ccc(S(=O)(=O)Nc2cccc(C)c2C)cc1`: 12.9%; for `COc1ccccc1C/C(N)=N/OC(=O)c1ccc(I)cc1`: 10.8%.
Consider `N#C/C(=C\c1cccc(F)c1)c1nc(-c2ccc([N+](=O)[O-])cc2)cs1`, for which the displacement is 8.5%.
As for `Nc1nnc(CCC(=O)c2ccccc2)s1`, the displacement worked out at 3.5%.
In the case of `CC(C)COc1ccc(C(=O)Nc2ccc(-c3nc4ccccc4o3)cc2)cc1`, the displacement is 10%.
For `CN1CCN(C(=O)c2cnn3c(C(F)(F)F)cc(-c4ccco4)nc23)CC1`, the displacement was 6.4%.
For `O=C1/C(=C/c2cccc([N+](=O)[O-])c2)SC(=S)N1C1CCS(=O)(=O)C1` (centres undefined), the displacement was 2.2%.
The same measure for `COC(=O)CSc1nnc2n(-c3ccc(OC)cc3)c(=O)c3c4c(sc3n12)CCCC4`: 5.6%; for `Cc1ccc(OCC(=O)N/N=C\c2ccc(-c3ccc(Cl)cc3)o2)cc1`: 38.4%.
